Data from the supplement of paper PMC10849652.
About 7,900 targets were measured; listed, in parts, are those with a hit and a random draw of the rest. About 0.6% of all pairs of compound and target were hits. Unmarked numbers belong to inactive results.

Assays:
Assay in all cases: log2 fold change, soluble protein after heating vs DMSO (PISA); higher = thermal stabilisation; K562 cells, 10 uM, 30 min; active = over 0.2 and 3.5 SD of the protein, either way, in both replicates (recomputed)
[1] = compound: CC1=C(C=C(C=C1)NC(=O)C2=CC(=CC=C2)C(C)(C)C#N)NC3=CC4=C(C=C3)N=CN(C4=O)C
Procedure, shortened: (§1)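 Soluble protein was defined as the supernatant after 21,000xg for 90 min. It came from K562 cells at 2×10^6 cells/mL given 10 μM compound for 30 min, heated in aliquots for 3 min across 48°C-58°C, pooled, and extracted in PBS with 0.5% NP-40 at 4°C, and was quantified by TMTpro 16plex LC-MS/MS with equalised channel sums. Thermal stability against control samples, from duplicates, is reported as log2 fold change.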

[2] = compound: CC1=C(C=C(C=C1)NC(=O)C2=CC(=CC=C2)N(C)C)NC(=O)C3=CC=C(C=C3)O
Procedure, shortened: as §1

[3] = compound: CC1=CC=C(C=C1)SC2=C3C=C(SC3=CN=C2)C(=O)N
Procedure, shortened: as §1

[4] = compound: CC1=NC(=CC=C1)C2=C(N=C(N2)C(C)(C)C)C3=CC4=NC=CN=C4C=C3
Procedure, shortened: as §1

[5] = compound: CCCCN(Cc1ccc(C(=O)NO)cc1)C(=O)Nc1ccccc1 [Nexturastat A]
Procedure, shortened: as §1

[6] = compound: CCCS(=O)(=O)Nc1ccc(F)c(C(=O)c2c[nH]c3ncc(-c4ccc(Cl)cc4)cc23)c1F [vemurafenib]
Procedure, shortened: as §1

[7] = compound: CCCS(=O)(=O)Nc1ccc(F)c(C(=O)c2c[nH]c3ncc(Cl)cc23)c1F
Procedure, shortened: as §1

[8] = compound: CCCc1cc(C)[nH]c(=O)c1CNC(=O)c1cc(-c2ccnc(N3CCN(C)CC3)c2)cc2c1cnn2C(C)C
Procedure, shortened: as §1

[9] = compound: CCN(CC)Cc1ccc2cc(COC(=O)Nc3ccc(C(=O)NO)cc3)ccc2c1 [givinostat]
Procedure, shortened: as §1

[10] = compound: CCN(CCCOc1ccc2c(Nc3cc(CC(=O)Nc4cccc(F)c4)[nH]n3)ncnc2c1)CCOP(=O)(O)O [barasertib]
Procedure, shortened: as §1

[11] = compound: CC[C@@H]1C(=O)N(C)c2cnc(Nc3ccc(C(=O)NC4CCN(C)CC4)cc3OC)nc2N1C1CCCC1
Procedure, shortened: as §1

[12] = compound: CC[C@@H]1C(=O)N(C)c2cnc(Nc3ccc(C(=O)N[C@H]4CC[C@H](N5CCN(CC6CC6)CC5)CC4)cc3OC)nc2N1C(C)C [volasertib]
Procedure, shortened: as §1

[13] = compound: CC[C@H](C)N1C=C(C2=C(C=C(C=C21)C3=CN=C(C=C3)N4CCNCC4)C(=O)NCC5=C(C=C(NC5=O)C)C)C
Procedure, shortened: as §1

[14] = compound: CC[C@H](C)[C@@H](C(=O)N[C@@H]([C@@H](C)O)C(=O)N[C@@H](CC(C)C)C(=O)[C@]1(CO1)C)NC(=O)[C@H]([C@@H](C)CC)N(C)C(=O)C [epoxomicin]
Procedure, shortened: as §1

[15] = compound: CCn1c(C(=O)N(C2CC2)C2CC2)cc2c3c(ncn3C)c(Nc3cc(C)n(C)n3)nc21
Procedure, shortened: as §1

[16] = compound: CCn1cc(-c2ccnc3[nH]c(-c4cccc(CN(C)C)c4)cc23)c(-c2ccc(NC(=O)N(C)C)cc2)n1
Procedure, shortened: as §1

[17] = compound: CN(C)CC(=O)Nc1ccc2[nH]c(=O)c3ccccc3c2c1
Procedure, shortened: as §1

[18] = compound: CN(CCOC1=CC=C(C=C1)C[C@H]2C(=O)NC(=O)S2)C3=CC=CC=N3 (racemic) [rosiglitazone]
Procedure, shortened: as §1

[19] = compound: CN1C2=C(C3=C1C(=O)N(N=C3)CC4=CC(=CC=C4)N)SC(=C2)S(=O)C
Procedure, shortened: as §1

[20] = compound: CN1CCC(CNc2ccc3ncc(-c4cccc(OC(F)(F)F)c4)n3n2)CC1
Procedure, shortened: as §1

Chain of UniProt Q6BDS2 (Q6BDS2 whole entry, looked up): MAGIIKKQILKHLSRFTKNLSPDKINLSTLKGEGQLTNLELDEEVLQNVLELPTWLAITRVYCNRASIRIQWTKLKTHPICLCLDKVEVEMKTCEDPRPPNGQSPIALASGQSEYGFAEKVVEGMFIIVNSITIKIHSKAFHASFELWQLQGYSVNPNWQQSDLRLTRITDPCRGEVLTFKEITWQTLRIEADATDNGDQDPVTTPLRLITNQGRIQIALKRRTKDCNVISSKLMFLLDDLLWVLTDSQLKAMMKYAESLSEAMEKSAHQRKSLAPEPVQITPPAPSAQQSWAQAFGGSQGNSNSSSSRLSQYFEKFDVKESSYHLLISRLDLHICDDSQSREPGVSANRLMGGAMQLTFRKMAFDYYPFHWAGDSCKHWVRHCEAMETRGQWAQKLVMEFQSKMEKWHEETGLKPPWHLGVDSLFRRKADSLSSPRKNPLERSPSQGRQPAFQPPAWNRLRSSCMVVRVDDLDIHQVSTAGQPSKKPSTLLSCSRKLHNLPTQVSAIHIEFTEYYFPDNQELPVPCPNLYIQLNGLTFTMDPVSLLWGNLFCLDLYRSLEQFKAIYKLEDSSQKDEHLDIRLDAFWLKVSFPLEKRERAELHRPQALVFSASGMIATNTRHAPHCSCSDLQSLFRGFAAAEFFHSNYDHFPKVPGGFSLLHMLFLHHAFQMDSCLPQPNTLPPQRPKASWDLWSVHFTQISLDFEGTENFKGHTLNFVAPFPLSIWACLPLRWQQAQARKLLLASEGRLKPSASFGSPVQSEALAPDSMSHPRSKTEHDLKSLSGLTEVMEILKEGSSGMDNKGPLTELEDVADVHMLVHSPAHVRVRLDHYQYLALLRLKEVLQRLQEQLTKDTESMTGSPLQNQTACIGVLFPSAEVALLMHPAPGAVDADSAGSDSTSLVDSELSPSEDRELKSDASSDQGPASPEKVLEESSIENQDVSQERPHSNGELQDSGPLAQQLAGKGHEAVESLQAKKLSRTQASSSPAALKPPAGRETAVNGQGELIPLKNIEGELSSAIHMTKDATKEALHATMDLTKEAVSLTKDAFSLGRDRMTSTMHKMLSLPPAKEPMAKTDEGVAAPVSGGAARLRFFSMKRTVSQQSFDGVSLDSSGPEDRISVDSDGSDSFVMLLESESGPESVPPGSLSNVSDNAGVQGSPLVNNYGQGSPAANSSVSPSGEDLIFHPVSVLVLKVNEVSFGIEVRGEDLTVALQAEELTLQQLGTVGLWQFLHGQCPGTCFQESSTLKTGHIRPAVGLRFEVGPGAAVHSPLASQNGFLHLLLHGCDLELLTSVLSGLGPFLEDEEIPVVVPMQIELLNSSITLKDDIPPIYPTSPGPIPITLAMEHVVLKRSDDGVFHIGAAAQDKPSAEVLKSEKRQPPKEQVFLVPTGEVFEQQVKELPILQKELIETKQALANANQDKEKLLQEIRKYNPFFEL
Chain of UniProt Q12888 (Q12888 whole entry, looked up): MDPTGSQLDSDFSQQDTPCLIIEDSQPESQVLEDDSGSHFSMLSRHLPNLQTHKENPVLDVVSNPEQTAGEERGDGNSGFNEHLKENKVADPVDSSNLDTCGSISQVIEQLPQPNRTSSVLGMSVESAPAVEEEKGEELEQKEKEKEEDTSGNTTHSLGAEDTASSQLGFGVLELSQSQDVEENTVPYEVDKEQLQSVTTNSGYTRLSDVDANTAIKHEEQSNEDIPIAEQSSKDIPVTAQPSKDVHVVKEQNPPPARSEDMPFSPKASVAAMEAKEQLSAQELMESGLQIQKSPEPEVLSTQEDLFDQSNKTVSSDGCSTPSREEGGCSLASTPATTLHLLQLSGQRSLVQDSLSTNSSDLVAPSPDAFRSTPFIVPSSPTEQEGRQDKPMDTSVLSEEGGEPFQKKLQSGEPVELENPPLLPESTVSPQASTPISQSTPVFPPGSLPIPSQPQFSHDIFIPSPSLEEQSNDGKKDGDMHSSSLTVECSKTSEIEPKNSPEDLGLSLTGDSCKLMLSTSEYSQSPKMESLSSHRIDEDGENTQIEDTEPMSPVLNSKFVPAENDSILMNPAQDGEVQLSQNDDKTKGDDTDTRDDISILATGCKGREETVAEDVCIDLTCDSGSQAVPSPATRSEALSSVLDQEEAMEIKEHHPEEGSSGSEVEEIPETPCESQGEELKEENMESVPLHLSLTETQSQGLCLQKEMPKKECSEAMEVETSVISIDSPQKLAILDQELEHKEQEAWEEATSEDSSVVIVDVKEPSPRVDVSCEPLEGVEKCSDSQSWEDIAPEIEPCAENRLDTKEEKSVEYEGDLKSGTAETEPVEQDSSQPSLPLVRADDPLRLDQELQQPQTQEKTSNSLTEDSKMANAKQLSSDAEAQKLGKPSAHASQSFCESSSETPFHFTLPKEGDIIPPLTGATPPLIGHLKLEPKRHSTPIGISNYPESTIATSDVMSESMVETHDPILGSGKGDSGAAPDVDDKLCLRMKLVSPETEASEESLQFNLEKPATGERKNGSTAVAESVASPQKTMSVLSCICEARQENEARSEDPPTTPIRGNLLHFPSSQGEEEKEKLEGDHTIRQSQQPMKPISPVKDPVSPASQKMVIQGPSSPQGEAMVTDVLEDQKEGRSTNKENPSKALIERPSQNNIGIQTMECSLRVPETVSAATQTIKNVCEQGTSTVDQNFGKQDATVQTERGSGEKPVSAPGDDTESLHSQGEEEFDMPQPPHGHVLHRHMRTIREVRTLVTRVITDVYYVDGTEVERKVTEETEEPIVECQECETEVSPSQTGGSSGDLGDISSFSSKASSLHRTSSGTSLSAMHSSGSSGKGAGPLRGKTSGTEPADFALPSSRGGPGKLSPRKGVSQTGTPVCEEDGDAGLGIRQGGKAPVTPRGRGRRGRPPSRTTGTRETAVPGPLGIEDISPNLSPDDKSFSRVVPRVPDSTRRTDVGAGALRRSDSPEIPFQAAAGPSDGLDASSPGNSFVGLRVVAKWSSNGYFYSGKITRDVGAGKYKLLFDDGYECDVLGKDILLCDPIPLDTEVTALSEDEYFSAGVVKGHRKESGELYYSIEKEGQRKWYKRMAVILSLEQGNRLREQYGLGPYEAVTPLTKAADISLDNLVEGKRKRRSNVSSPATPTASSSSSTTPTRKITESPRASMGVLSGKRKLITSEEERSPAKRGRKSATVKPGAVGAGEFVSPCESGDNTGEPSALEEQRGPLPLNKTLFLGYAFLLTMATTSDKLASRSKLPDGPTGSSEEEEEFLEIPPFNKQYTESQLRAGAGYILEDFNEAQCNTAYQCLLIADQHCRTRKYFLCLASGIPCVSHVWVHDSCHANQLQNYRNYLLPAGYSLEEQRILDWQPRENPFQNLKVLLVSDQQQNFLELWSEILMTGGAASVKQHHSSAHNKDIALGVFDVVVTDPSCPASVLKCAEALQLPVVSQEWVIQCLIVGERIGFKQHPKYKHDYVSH
Chain of UniProt O00124 (O00124 whole entry, looked up): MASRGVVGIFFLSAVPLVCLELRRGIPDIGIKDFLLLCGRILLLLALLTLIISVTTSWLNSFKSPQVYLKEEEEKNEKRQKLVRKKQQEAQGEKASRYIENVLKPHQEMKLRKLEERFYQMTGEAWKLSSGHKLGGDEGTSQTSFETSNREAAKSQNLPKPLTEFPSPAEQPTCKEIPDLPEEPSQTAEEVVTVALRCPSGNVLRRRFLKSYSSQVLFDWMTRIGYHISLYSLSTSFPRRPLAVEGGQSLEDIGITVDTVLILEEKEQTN
Chain of UniProt Q8WVY7 (Q8WVY7 whole entry, looked up): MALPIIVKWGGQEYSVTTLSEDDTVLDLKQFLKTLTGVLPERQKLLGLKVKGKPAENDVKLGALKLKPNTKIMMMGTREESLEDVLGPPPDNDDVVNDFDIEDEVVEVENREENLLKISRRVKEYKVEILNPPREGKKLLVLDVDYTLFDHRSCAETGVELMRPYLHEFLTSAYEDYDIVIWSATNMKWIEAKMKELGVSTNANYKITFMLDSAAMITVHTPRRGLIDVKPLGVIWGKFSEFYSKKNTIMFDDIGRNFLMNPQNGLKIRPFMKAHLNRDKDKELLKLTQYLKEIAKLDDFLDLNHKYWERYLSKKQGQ
Chain of UniProt Q96JG6 (Q96JG6 whole entry, looked up): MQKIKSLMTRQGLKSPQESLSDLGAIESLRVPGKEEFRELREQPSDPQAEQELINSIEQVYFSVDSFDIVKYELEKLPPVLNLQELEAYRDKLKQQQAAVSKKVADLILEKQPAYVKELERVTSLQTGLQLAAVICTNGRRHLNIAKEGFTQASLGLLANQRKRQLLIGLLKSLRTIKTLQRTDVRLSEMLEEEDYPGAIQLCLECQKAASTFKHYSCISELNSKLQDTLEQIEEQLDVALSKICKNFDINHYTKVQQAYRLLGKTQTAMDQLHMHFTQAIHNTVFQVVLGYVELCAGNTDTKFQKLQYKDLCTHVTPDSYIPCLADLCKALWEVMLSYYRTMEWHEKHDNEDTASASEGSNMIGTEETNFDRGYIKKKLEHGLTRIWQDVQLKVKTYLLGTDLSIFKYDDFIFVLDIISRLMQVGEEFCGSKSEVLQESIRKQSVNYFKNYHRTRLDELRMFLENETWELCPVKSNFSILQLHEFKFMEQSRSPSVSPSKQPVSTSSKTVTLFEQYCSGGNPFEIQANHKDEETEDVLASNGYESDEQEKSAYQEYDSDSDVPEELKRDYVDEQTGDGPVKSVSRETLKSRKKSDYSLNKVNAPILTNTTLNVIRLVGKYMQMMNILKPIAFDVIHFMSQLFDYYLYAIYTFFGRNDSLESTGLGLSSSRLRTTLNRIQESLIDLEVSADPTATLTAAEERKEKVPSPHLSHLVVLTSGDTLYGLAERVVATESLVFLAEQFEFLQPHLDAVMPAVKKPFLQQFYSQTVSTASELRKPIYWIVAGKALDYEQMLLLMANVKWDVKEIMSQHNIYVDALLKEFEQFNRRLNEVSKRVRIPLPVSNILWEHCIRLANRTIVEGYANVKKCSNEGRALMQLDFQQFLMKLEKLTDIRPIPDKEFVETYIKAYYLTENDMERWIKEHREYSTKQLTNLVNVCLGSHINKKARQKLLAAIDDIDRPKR

Target	log2 fold change [1]	log2 fold change [2]	log2 fold change [3]	log2 fold change [4]	log2 fold change [5]	log2 fold change [6]	log2 fold change [7]	log2 fold change [8]	log2 fold change [9]	log2 fold change [10]	log2 fold change [11]	log2 fold change [12]	log2 fold change [13]	log2 fold change [14]	log2 fold change [15]	log2 fold change [16]	log2 fold change [17]	log2 fold change [18]	log2 fold change [19]	log2 fold change [20]
TTC38 (UniProt Q5R3I4)	-0.039	0.405	0.127	0.019	1.05 (active)	0.031	0.012	0.141	0.938 (active)	0.023	0.076	0.253	0.041	0.012	-0.017	-0.05	0.136	-0.015	-0.049	-0.039
UFD1 isoform 1 (UniProt Q92890)	0.02	-0.025	0.037	0.106	0.015	0	0.018	-0.015	0.032	-0.011	-0.009	0.021	0.008	0.063	-0.021	0.063	0.003	0.008	-0.045	-0.015
XPNPEP3 (UniProt Q9NQH7)	-0.045	0.024	0.005	0.017	-0.08	0.011	-0.012	0.013	-0.218	-0.016	0.046	0.075	0.069	0.075	0.01	-0.076	-0.004	-0.002	-0.022	0.012
UBLCP1 (UniProt Q8WVY7)	-0.011	-0.078	-0.03	0.03	0.025	0.076	0.093	-0.006	0.122	0.057	-0.191	-0.356 (active)	0.019	0.168	-0.059	-0.072	0.039	0.019	-0.024	0.013
TP53BP1 isoform 2 (UniProt Q12888)	-0.02	-0.032	0	-0.022	0.045	0	0.02	0.056	0.019	0.022	-0.024	-0.072	0.021	0	-0.01	0	0.008	-0.018	0.052	0.025
TRIP10 (UniProt Q15642)	0.003	-0.026	-0.009	-0.045	0.139	0.08	0.026	-0.012	-0.058	0.015	-0.024	-0.11	0.047	0.034	-0.051	-0.051	0.04	0	-0.036	-0.056
UHRF1BP1 (UniProt Q6BDS2)	-0.068	-0.039	-0.012	-0.011	0.043	-0.035	-0.043	-0.022	-0.012	-0.009	0.137	0.131	0.036	-0.067	-0.013	-0.105	0.012	0.019	-0.09	0.211 (active)
UBR2 (UniProt Q8IWV8)	0.079	-0.08	0.048	-0.03	0.078	0.029	0.037	-0.038	0.192	0.046	0.046	-0.104	-0.004	0.196	-0.026	-0.039	-0.076	0.063	0.114	-0.063
VPS50 (UniProt Q96JG6)	-0.007	-0.076	0.054	0.054	-0.052	0.077	0.066	0.09	0.014	0.059	-0.168	-0.415 (active)	0.08	0.009	-0.037	-0.026	0.009	0.008	0.036	-0.101
TMEM128 (UniProt Q5BJH2)	-0.023	-0.006	-0.005	-0.054	0.021	-0.279	0.052	–	0.249	-0.004	-0.076	-0.005	0.015	0.003	0.006	–	0.149	0.032	-0.033	–
UBE3B (UniProt Q7Z3V4)	0.142	0.086	-0.03	0.007	0.014	–	-0.099	–	–	-0.057	–	-0.554 (active)	0.088	-0.023	–	–	–	0.179	-0.007	–
VPS72 isoform 2 (UniProt Q15906)	-0.051	0.196	0.05	–	-0.17	0.025	-0.028	-0.042	-0.014	0.001	-0.261	0.135	-0.072	-0.107	0.101	–	-0.052	0.041	0.043	–
TTI2 (UniProt Q6NXR4)	0.021	-0.039	0.024	0.023	0.113	0.047	0.06	-0.018	0.135	-0.028	-0.173	-0.414 (active)	0.021	0.085	-0.016	–	0.09	-0.01	0.03	–
UBA52 (UniProt P62987)	-0.046	0.024	-0.107	-0.16	0.281	-0.212	-0.165	0.205	-0.06	0.044	0.227	0.572	–	-0.29	0.071	0.351	-0.256	-0.151	–	0.369
TMEM9B (UniProt Q9NQ34)	-0.068	0.042	0.105	0.01	-0.055	0.013	0.064	0.006	-0.023	-0.015	0.035	-0.192	-0.011	0.109	0.035	0.049	-0.023	0.037	–	-0.054
VPS39 (UniProt Q96JC1)	0.049	-0.015	0.011	0.031	0.014	0.041	0.059	-0.029	0.019	0.053	-0.206	-0.354 (active)	0.054	-0.017	-0.033	-0.091	0.022	0.044	0.008	-0.187
UBXN8 (UniProt O00124)	-0.029	0.169	0.023	–	0.334	0.089	-0.024	–	–	-0.218	0.081	-0.179	–	0.073	–	-0.039	-0.051	0.259	0.147	-0.297
